# Measured values published in PubChem BioAssay.
# Several values for one entry are separate records, joined by “and”; a condition that tells them apart may be missing. Equal entries are not always repeated. Unmarked numbers belong to inactive results.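 How the source made its calls, unless noted: active means GFP signal above the screen-wide mean plus 3 SD, that is over about 124.5% of the solvent control; inconclusive means no reading because the compound's own fluorescence disturbed strain identification; inactive means the rest.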 Records with an inconclusive call do not appear. Peptide text beside a SMILES is read from it.
# Columns and labels:
# [1] = yeast AGP1-GFP level changes, GLN3 branch – cell-based, multiplex flow cytometry, S. cerevisiae, primary screen (AID 1887); settings: 3 h, at 10 µM, active compounds read high;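 further: AGP1-GFP fusion strain of S. cerevisiae within a five-strain barcoded multiplex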
# [2] = target: Beta-2 adrenergic receptor (Homo sapiens) (UniProt P07550); test: agonist-induced loss of surface beta2AR – cell-based, FAP fluorogen, flow cytometry, validation set, pilot screen (AID 504459;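 active means percent response above 42, roughly 3 SD of non-fluorescent test compounds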;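 further: agonist-driven loss of surface beta2AR via internalization measured by FAP dye flow cytometry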); settings: Am2.2-beta2AR cells, at 10 µM, active compounds read high
# Sequence of Beta-2 adrenergic receptor (Homo sapiens) (P07550 whole entry, looked up): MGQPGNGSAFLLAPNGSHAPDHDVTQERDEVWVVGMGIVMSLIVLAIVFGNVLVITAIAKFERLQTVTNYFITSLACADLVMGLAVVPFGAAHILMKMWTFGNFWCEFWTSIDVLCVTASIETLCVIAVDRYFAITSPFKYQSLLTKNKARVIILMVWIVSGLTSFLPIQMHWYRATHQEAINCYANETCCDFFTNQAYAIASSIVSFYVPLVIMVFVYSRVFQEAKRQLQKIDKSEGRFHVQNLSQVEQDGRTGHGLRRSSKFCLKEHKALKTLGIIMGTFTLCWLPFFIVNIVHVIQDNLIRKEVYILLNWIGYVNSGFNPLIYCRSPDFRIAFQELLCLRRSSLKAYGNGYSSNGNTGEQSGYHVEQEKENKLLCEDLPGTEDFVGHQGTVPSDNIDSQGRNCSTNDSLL
Compound,"GFP response, % of DMSO [1]",response [2]
NCC1(c2ccc3c(c2)OCCO3)CCCC1,91.3%,–
C[N+]1(C)[C@@H]2CC(OC(=O)[C@H](CO)c3ccccc3)C[C@H]1[C@@H]1O[C@@H]12 (stereo partly specified),99.6% and 104%,4.9% and -6.87%
O=C1CC[C@@]2(O)[C@H]3Cc4ccc(O)c5c4[C@@]2(CCN3CC2CC2)[C@H]1O5,96.1%,-8.64%
O=C1NC(=O)C2(Cc3ccccc3N3CCCC32)C(=O)N1c1ccc(Cl)cc1 (stereo unspecified),97.5%,-5.5%
CC(=O)[C@H]1CC[C@H]2[C@@H]3CC[C@H]4C[C@H](O)CC[C@]4(C)[C@H]3C(=O)C[C@]12C,90.4%,–
COC1=CC(=O)OC(/C=C/c2ccccc2)C1 (stereo unspecified),103%,–
O=c1[nH]c2ccccc2n1CCCN1CCC(n2c(=O)[nH]c3cc(Cl)ccc32)CC1,101%,2.71%
S=C1NCCN1,99.6%,–
CC(C)C[C@H](NC(=O)[C@@H]1CCCN1C(=O)[C@@H](N)Cc1ccc(O)cc1)C(=O)NCC(N)=O (H-YPLG-NH2),103%,–
Cc1ccc2c(c1)C1CN(C)CCC1N2C(=O)Nc1cccc(Cl)c1 (stereo unspecified),102%,–
CC[C@@H](CO)NC(=O)[C@@H]1C=C2c3cccc4c3c(cn4C)C[C@H]2N(C)C1,94.5%,–
CN(C)[C@@H]1C(=O)C(C(N)=O)=C(O)[C@@]2(O)C(=O)C3=C(O)c4c(O)cccc4[C@@](C)(O)[C@H]3[C@H](O)[C@@H]12,103%,–
